Measured values reported in PubChem BioAssay AID651820 (National Center for Advancing Translational Sciences (NCATS), 2012).
The campaign covered roughly 340,000 compounds. About 12,000 (3.5%) were called active. Entries that show only a call come without a potency. Another 18% or so got no clear call; they are omitted. This is one part of a sample in which actives are shown more often than they occur. Values without a mark were called inactive. Calls come from the whole dose curve; as a rule, active = well fitted inhibition curve with a large enough effect; inconclusive = small, poorly fitted or top-dose-only effect, or another doubt; inactive = no such curve, though single readings can be large or run the other way.
Potency is the fitted concentration of half-maximal effect.

Experiment: qHTS Assay for Inhibitors of Hepatitis C Virus (HCV)
Conditions: Huh7.5.1 HCVcc-Cre infection, luciferase reporter, 44 h; series mostly up to 41.8 µM
Summary of the method: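 Cells (1,000/well) were plated 4 h before compound, then infected with HCVcc-Cre virus (~0.5 moi). After 44 h further culture, infection was read as luciferase luminescence following a 15 min substrate incubation at room temperature.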
In the case of `O=C(Nc1cc(S(=O)(=O)N2CCCCC2)ccc1Cl)C1COc2ccccc2O1` (stereo not given), the Potency is reported as 11.2 µM (active). With `CC(Oc1ccc2c(-c3ccccc3)cc(=O)oc2c1)C(=O)NC(Cc1c[nH]c2ccccc12)C(=O)O` (stereo not given) the Potency was “inactive”. For `O=[N+]([O-])c1ccc(NS(=O)(=O)c2ccccc2)c(Cl)c1`, the Potency was “inactive”. For `CSc1ncccc1C(=O)Nc1cccc(S(=O)(=O)N2CCOCC2)c1`, the Potency was “inactive”. In the case of `Cc1ccc(S(=O)(=O)N2CCC(C(=O)N3CCCCCCC3)CC2)cc1`, the Potency is reported as “inactive”. In the case of `COc1c(C)c2c(c(O)c1C/C=C(\C)CCC(=O)O)C(=O)OC2`, the Potency is reported as 2 µM (active). In the case of `O=C(CSc1nc2ccccc2c(=O)n1CCCO)N1CCc2ccccc21`, the Potency is reported as “inactive”. For `CCOc1cc(C(=O)N(Cc2ccccc2)c2ccc(C)cc2)ccc1OCC(=O)N1CCOCC1`, the Potency was “inactive”. In the case of `Brc1ccccc1CN1CCC(Cc2ccccc2)CC1`, the Potency is reported as “inactive”. With `O=C1CC(c2ccccc2)C(c2ccccc2)=NN1` (stereo not given) the Potency was “inactive”. With `CCc1ccc(C(=O)C(C)OC(=O)CN2C(=O)NC3(CCCC3)C2=O)cc1` (stereo not given) the Potency was “inactive”. In the case of `COc1ccc(CNC(=O)C2CCN(S(=O)(=O)N3CCOCC3)CC2)cc1`, the Potency is reported as “inactive”. For `COc1ccc(C(=O)N2CCN(c3ncccn3)CC2)cc1S(=O)(=O)N1CCOCC1`, the Potency was “inactive”. For `O=C(NC1CCCCCC1)C1CCN(C(=O)c2ccc(Cl)cc2)CC1`, the Potency was “inactive”. Molecule `C=CCOC(=O)N1CCC2CC1c1cc(-c3ccc(OC)cc3)ccc12` (stereo not given) has an activity change, negative = inhibition of 2.52% [at 8.37 µM]. In the case of `CSCCC1NC(=O)N(CC(=O)Nc2cccc(S(=O)(=O)N3CCCCCC3)c2)C1=O` (stereo not given), the Potency is reported as 11.2 µM (active). In the case of `O=C(OCCOc1ccccc1Cl)c1cc(S(=O)(=O)N2CCCCC2)ccc1N1CCOCC1`, the Potency is reported as 2.51 µM (active). In the case of `Cc1cc(Br)ccc1NC(=O)CN(C)C(=O)CN1C(=O)NC2(CCCC2)C1=O`, the Potency is reported as “inactive”. In the case of `CC(C)(C)OC(=O)N(Cc1ccccc1)Cc1ccc(OCc2cccc(NC(=O)c3ccccc3)c2)cc1`, the activity change, negative = inhibition is reported as -4.99% [at 8.37 µM]. For `O=C(CNC(=O)c1n[nH]c2ccccc12)Nc1cc(Cl)ccc1Cl`, the Potency was “inactive”. With `Cc1cc(NC(=O)c2cnn3cccnc23)n(-c2ccccc2)n1` the Potency was 12.6 µM (active). With `COc1ccc2c(C)cc3nnnn3c2c1` the Potency was “inactive”. With `NC(N)=Nc1nc(-c2ccccc2)c2cc(Cl)ccc2n1` the Potency was 11.2 µM (active). For `Cc1ccc(Nc2c3c(nc4ccccc24)CCC3)cc1`, the Potency was “inactive”. In the case of `CCN1C(=O)[C@@H]2[C@@H](c3ccc(-c4cccc(Cl)c4)cc3)N3CCC[C@@]3(C(=O)OC)[C@@H]2C1=O`, the Potency is reported as “inactive”. For `CCCn1c(C(=O)c2ccccc2OC)nc2ccccc21`, the Potency was “inactive”. With `CCOc1ccc(S(=O)(=O)N2CCCCC2)cc1NC(=O)CN1CCCC1c1cccs1` (stereo not given) the Potency was 4.47 µM (active). For `CN(Cc1ccc(CNC[C@H]2O[C@@H](n3cnc4c(N)ncnc43)[C@H](O)[C@@H]2O)o1)S(C)(=O)=O`, the Potency was “inactive”. For `CCN(CC(=O)Nc1c(F)cccc1F)C(=O)CN1c2cccc3cccc(c23)S1(=O)=O`, the Potency was “inactive”. In the case of `CCC(=O)NCc1cc(-c2nn(C)c(=O)c3ccccc23)ccc1OC`, the Potency is reported as “inactive”. For `COc1ccccc1OCCNc1cc(N2CCOCC2)ccc1[N+](=O)[O-]`, the Potency was 14.1 µM (active). With `CCOC(=O)C(=Cc1ccccc1OC)C(=O)OCC` the Potency was 25.1 µM (active). In the case of `CN(C)C(=O)c1coc2nc3ccccc3nc12`, the Potency is reported as “inactive”. With `O=S(=O)(Nc1ccc2ccccc2c1)N1CCCCC1` the Potency was “inactive”. In the case of `CCC1(CC)NC(=O)N(CC(=O)OCC(=O)c2cc(C)c(C)cc2C)C1=O`, the Potency is reported as “inactive”. With `COc1ccc(NS(=O)(=O)c2ccc(Oc3c(C#N)cccc3C#N)cc2)cc1` the Potency was 17.8 µM (active). In the case of `COc1nc(NC2CCCCC2)nc(N2CCCCCC2)n1`, the Potency is reported as “inactive”. In the case of `Cc1ccc(C(=O)CSc2ccccc2C(=O)O)cc1`, the Potency is reported as “inactive”. With `O=C(Nc1nc(-c2ccncc2)cs1)C1COc2ccccc2O1` (stereo not given) the Potency was “inactive”. In the case of `COc1ccc2nc(Nc3nc4ccc(NC(C)=O)cc4s3)sc2c1`, the Potency is reported as 12.6 µM (active). In the case of `CCC(C)N(C(=O)Cn1nc(C)c([N+](=O)[O-])c1C)C1CCS(=O)(=O)C1` (stereo not given), the Potency is reported as “inactive”. In the case of `Cc1ccc(S(=O)(=O)N2CCCCC2)cc1NC(=O)[C@@H]1CCCN1C(=O)c1cccs1`, the Potency is reported as “inactive”. With `CN(CC(=O)Nc1cccc(F)c1)C(=O)C1CSC2(C)CCC(=O)N12` (stereo not given) the Potency was “inactive”. With `Cc1cccc(NC(=O)c2sc3nc4c(c(-c5ccco5)c3c2N)CCC4)c1` the Potency was “inactive”. For `COc1ccc(Cl)cc1NS(=O)(=O)c1cccc(C(=O)NC2CCC(O)CC2)c1` (stereo not given), the Potency was “inactive”. With `CCCn1c(=N)n(CC(=O)c2ccc(Cl)c(Cl)c2)c2ccccc21` the Potency was 10 µM (active). For `CC(=O)Nc1ccc(NC(=O)CS(=O)(=O)c2cn(CC(=O)N3CCCCC3)c3ccccc23)cc1`, the Potency was “inactive”. In the case of `CCCOc1ccc(C2=CSC3=NCCN23)cc1Cl`, the Potency is reported as 11.2 µM (active). With `O=c1[nH]c(N2CCN(Cc3ccc4c(c3)OCO4)CC2)nc2c1CCCC2` the Potency was “inactive”. In the case of `O=c1[nH]c(N2CCOCC2)nc2ccccc12`, the Potency is reported as “inactive”. For `Brc1ccc(CN2CC[C@H]3C=CCc4cccc(c43)C2)cc1`, the Potency was “inactive”. In the case of `CN(c1ccccc1)S(=O)(=O)c1cccc(NC(=O)Cc2c(F)cccc2Cl)c1`, the Potency is reported as 8.91 µM (active). With `CC(=O)c1ccc(NC(=O)C2CCCN2S(=O)(=O)c2cccs2)cc1` (stereo not given) the Potency was “inactive”. In the case of `COc1ccc(CNC(=O)COC(=O)C2=Cc3ccccc3OC2)cc1`, the Potency is reported as “inactive”. With `Nc1ccn(CC(=O)N2CCN(c3ccccn3)CC2)c(=O)n1` the Potency was “inactive”. With `CC(=O)NCc1ccc(-c2csc(NC(=O)CCCc3nc4ccccc4c(=O)[nH]3)n2)cc1` the Potency was “inactive”. For `C#CCOCCOCCOCCNc1nc(N2CCN(C(=O)[C@H](CCC(=O)O)n3cc(CN)nn3)CC2)nc(N2CCN(C(=O)[C@H](CCC(=O)O)n3cc(CN)nn3)CC2)n1`, the Potency was “inactive”. With `O=C(CCC(=O)N1CCN(S(=O)(=O)c2ccc(Cl)cc2)CC1)NCc1cccc(C(F)(F)F)c1` the Potency was 11.2 µM (active). In the case of `Cc1ccc2nc(-c3ccccn3)cc(C(=O)Nc3ccc4c(c3)OCO4)c2c1`, the Potency is reported as “inactive”. For `Cc1c[n+]([O-])ccc1[N+](=O)[O-]`, the Potency was “inactive”. For `COc1ccc(/C=N/NS(=O)(=O)c2ccc(NC(C)=O)cc2)cc1`, the Potency was “inactive”. With `COc1ccc(S(=O)(=O)N2CCCC2CNC(=O)C(=O)NC2CC2)cc1` (stereo not given) the Potency was “inactive”. For `O=C(CN1CCN(c2ccccc2O)CC1)NC(=O)NCc1ccccc1`, the Potency was “inactive”. With `Cc1ccc(S(=O)(=O)N(C)C)cc1NC(=O)C1Cc2ccccc2CN1C(=O)c1ccco1` (stereo not given) the Potency was “inactive”. For `O=c1[nH]c(SCc2cccc(F)c2)nc2ccccc12`, the Potency was “inactive”.
